Pf growth 48h = P. falciparum growth inhibition at 48 hours (one generation). P. falciparum luciferase growth in erythrocytes, 48 h. Potency, µM (doses to about 28.7 µM), inactives show at the highest dose activity change, negative = inhibition, actives largely listed as inhibitors. 310,000 tested, 5.9% active. AID 504832; further: potency means the concentration at half of the fitted maximal effect; on the % scale 0 is the no-effect control and ±100 the full control effect
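Luminescence readout; reporter = integrated firefly luciferase in P. falciparum. RBC culture at 2% hematocrit, 0.1% parasitemia final, 37 C/5% CO2; decreased signal taken as growth inhibition.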
HCV inh = inhibitors of hepatitis C virus infection; AID 651820; 340,000 tested, 3.4% active; Potency, µM (titrated, usually from 41.8 µM), for inactives: top-dose activity change, negative = inhibition, usual class: inhibitors; Huh7.5.1 HCVcc-Cre infection, luciferase reporter, 44 h; further: potency means the concentration at half of the fitted maximal effect; on the % scale 0 is the no-effect control and ±100 the full control effect
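Reporter virus HCVcc-Cre (~0.5 moi) infects cells exposed to compound; seeding density 1,000 cells/well with 4 h settling beforehand. Luminescence, 15 sec read, taken 44 h post-infection following a 15 min RT substrate incubation.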
Sm TGR block = S. mansoni TGR enzyme inhibition; Q962Y6; purified TGR, DTNB reduction, TNB absorbance 405 nm; Potency, µM (doses to about 114 µM), inactives show at the highest dose activity change, negative = inhibition, usual class: inhibitors; 360,000 tested, 3% active; AID 485364; further: potency means the concentration at half of the fitted maximal effect; on the % scale 0 is the no-effect control and ±100 the full control effect; nearly all actives have a fitted effect of over 60% in size
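TGR 20 nM + NADPH 100 uM (dispensed conc.), cpd preinc 15 min RT; start with NADPH (500 uM addition) then DTNB (15 mM addition). Kinetic TNB absorbance, 405 nm filter. Four-parameter Hill fit across titration.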
HCMV inh = blocks human cytomegalovirus replication; HFF cells, HCMV-luciferase reporter, 72 h; hits give low values; activity change, negative = inhibition, % at 57.5 µM; 410,000 tested, 4.5% active; in the data active means activity change below about -60%; inconclusive means no clear call, values can overlap the other calls; inactive means above about -39%; further: on the % scale 0 is the no-effect control and ±100 the full control effect
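Compounds were evaluated in HFFs infected with an HCMV luciferase reporter virus (MOI 1 PFU/cell). Luciferase in lysates collected 72 h post infection served as the replication measure.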
SARS PLP yeast = inhibitors of SARS-CoV papain-like protease in yeast; S. cerevisiae expressing SARS-CoV PLpro, growth rescue; Potency, µM (titrated, usually from 32.9 µM), without a hit: top-dose activity, positive = growth rescue, usual class: activators; 330,000 tested, 0.19% active; AID 485353; calls by dose curve; further: potency means the concentration at half of the fitted maximal effect; 0% is about no effect; nearly all actives have a fitted effect of over 55% in size
Pf growth 96h = inhibits malaria parasite growth, 96 h; P. falciparum luciferase reporter growth, 96 h; Potency, µM (series often up to 28.7 µM), inactives show at the highest dose activity change, negative = inhibition, hits mostly inhibitors; 320,000 tested, 6.9% active; further: potency means the concentration at half of the fitted maximal effect; on the % scale 0 is the no-effect control and ±100 the full control effect
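Two parasite generations (96 h, 37 C, 5% CO2) of compound exposure in infected erythrocytes (0.05% parasitemia, 2% hematocrit). Luciferase-reporter P. falciparum; decreased luminescence indicates inhibited growth, aimed at apicoplast-acting delayed death.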
The depositor's hits bear a star; ? = inconclusive; · = no result shown; [ ] = remark or other dose. Hits are enriched below; roughly 15% of the tested compounds scored in any of these assays. Unless noted, the call rests on the fitted dose curve; in most records, active means well fitted curve in the direction sought with a large enough effect; inconclusive means small, poorly fitted or top-dose-only effect, or another doubt; inactive means no such curve, though single readings can be large; an effect the other way counts as inactive or inconclusive.

SMILES	Pf growth 48h	HCV inh	Sm TGR block	HCMV inh	SARS PLP yeast	Pf growth 96h
O=C(CSc1ccccc1)NCc1ccccc1	83%	6%	6%	28	1%	?
COc1cccc(Cn2cnc3c(NS(=O)(=O)c4ccc(Cl)cc4Cl)c(C)c(C)cc32)c1	25%	?	-9%	-17	-10%	0%
COc1ccccc1NC(=O)CN1C(=O)C2(SCC(=O)N2c2ccc(C)c(C)c2)c2ccccc21 (stereo unspecified)	·	·	3%	-72*	·	·
CCOc1ccc(-c2c(=O)n(OCc3ccccc3Br)c3ccccc3[n+]2[O-])c(OCC)c1	?	?	11%	1	0%	-6%
COc1ccc(N2CCN(c3ccnc4cc(Cl)ccc34)CC2)cc1	?	?	-5%	?	-5%	7.4µM*
COc1ccc(C(C)=O)cc1COC(=O)c1c(C)noc1C	·	10µM*	?	29	-1%	-25%
COc1ccccc1NC(=O)C(C)N(C)Cc1ccc(Cl)s1 (stereo unspecified)	8.3µM*	-19%	-2%	-38	-8%	?
Cc1ccc(/C=C/C(=O)c2ccc(C)cc2)cc1	76%	6%	3%	17	-21%	13%
CC(C)(O)C#Cc1ccc(N2C(c3ccsc3)=Cc3ccc(F)cc3C2c2c[nH]c3ccccc23)cc1 (stereo unspecified)	·	·	·	-63*	·	·
CN(C)C1=NP(N(C)C)(N(C)C)=NC(c2ccccc2)=N1	0%	7%	-1%	38	7%	1.7µM*
CCOc1ccc(-n2nc(CO)c(C(=O)NCc3ccc(Cl)cc3)n2)cc1	·	·	8%	?	·	·
Cc1ncc(CN2CCCC(C(=O)c3sccc3C)C2)s1 (stereo unspecified)	-16%	-8%	-6%	11	1%	12µM*
COc1ccc(C)cc1Cn1nnc2ccccc21	?	1%	0%	4	3%	33%
O=C(Nn1cnnc1)c1ccccc1Cl	3%	8%	8%	27	4%	8.3µM*
O=C(N/C=C/c1ccco1)NCc1ccccc1	-7%	-72%	25µM*	-29	8%	15%
O=C(COC(=O)c1ccc(Cl)cc1O)NC(=O)C1CCCCC1	0%	-5%	-1%	-20	3%	36%
O=C1CC(SCCc2nc3ccccc3[nH]2)C(=O)N1c1ccc(Cl)cc1 (stereo unspecified)	-10%	6%	?	-20	-16%	68%
COC(=O)c1ccccc1NC(=O)COC(=O)CO/N=C(\C)c1ccc2c(c1)OCO2	21%	1%	-15%	-19	?	34%
CCOC(=O)/C=C/C(=O)Nc1nccs1	?	-30%	40µM*	0	-47%	86%
CC[n+]1c(/C=C/C=C/N(C(C)=O)c2ccccc2)sc2cc(OC)ccc21	9.3µM*	?	-9%	-66*	-7%	13%
COc1ccc(N2C(=O)CC(Nc3ccc(C)cc3)C2=O)cc1 (stereo unspecified)	·	3%	-5%	-5	?	-27%
O=c1c(-c2ccccc2)c1-c1ccccc1	6.7µM*	·	3.5µM*	·	-24%	5.4µM*
CC(C)[C@H](NC(=O)N1c2ccccc2NC(=O)[C@@H]1C(C)C)C(=O)N[C@@H](C(=O)O)c1ccccc1	?	0.35µM*	7%	-6	3%	-17%
CN(C)CCN(CC1CCCN(Cc2ccccc2F)C1)C(=O)Cc1ccccc1F (stereo unspecified)	?	?	-4%	-24	1%	0%
Cc1nn(-c2ccccc2)c(-c2ccccc2)c1C(=O)O	14%	6%	-26%	-67*	-3%	?
SMILES	Pf growth 48h	HCV inh	Sm TGR block	HCMV inh	SARS PLP yeast	Pf growth 96h
COC(=O)C1=C(c2cccc(OCc3ccccc3)c2)C[C@@H]2CC[C@H]1N2C(=O)NCc1ccc(OC)c(OC)c1	?	?	-3%	-27	-4%	?
Cc1ccc(S(=O)(=O)N2[C@H](c3ccc(Cl)cc3)CC(=O)[C@@H]3CN(S(=O)(=O)c4ccccc4C)[C@H](c4ccc(Cl)cc4)C[C@@H]32)cc1	·	·	·	-89*	·	·
Cc1ccc(NC(=O)C2C3CCC(O3)C2C(=O)O)cc1Cl (stereo unspecified)	7%	9%	-14%	9	-15%	13µM*
Cc1cccc(C(=O)Nc2nc(-c3nnn(-c4cc(C)ccc4C)c3C)ns2)c1	·	·	4%	-62*	·	·
COc1cc(-c2c(-c3cc(OC)c(OC)c(OC)c3)noc2C)ccc1F	5%	?	-11%	-94*	-1%	?
CC(=O)Nc1ccc(OS(=O)(=O)c2ccc(Cl)cc2)cc1	?	4%	10%	-5	0%	28%
CCCCCCc1cc2cc(-c3nnc(-c4cccc(Cl)c4)o3)c(=O)oc2cc1O	·	·	-3%	-24	·	·
COc1ccc(C(=O)CCS(=O)(=O)c2ccc(C)cc2)cc1	-11%	9%	1µM*	?	3%	-1%
CCCn1nc2cc(C(=O)NCC34CC5CC(CC(C5)C3)C4)ccc2c1OCC	12µM*	?	2%	0	-3%	?
COC(=O)C1=C(c2ccc(OC)c(OC)c2)C[C@@H]2CC[C@H]1N2C(=O)NCc1cc(C)oc1C(F)(F)F	9.3µM*	-23%	1%	1	-6%	?
Cc1ccc(N(CC(=O)N2CCCCCC2)S(C)(=O)=O)cc1	·	·	·	-28	·	·
CN(C)C(=O)Oc1noc2cc(Cl)ccc12	?	10%	9%	-27	0%	3.3µM*
CCCOC(=O)c1ccc(-[n+]2c(-c3ccccc3)cc(-c3ccccc3)cc2-c2ccccc2)cc1	2.3µM*	?	-33%	-98*	2%	1.3µM*
CCCS(=O)(=O)c1nc(S(=O)(=O)c2ccc(C)cc2)c(N2CCCCC2)s1	·	·	·	-28	·	·
CCCC(C(=O)NC1CCCC1)N(C(=O)Cn1nnc(-c2ccc(C)o2)n1)C1CCCC1 (stereo unspecified)	·	-15%	4%[11.4 µM]	8	0%	·
CCCS(=O)(=O)N1CCCC(C(=O)NC2CCCC(C)C2C)C1 (stereo unspecified)	8%	10%	1%	-5	-2%	?
c1ccc(Cn2nnc3c(NCC4CCCO4)ncnc32)cc1 (stereo unspecified)	42%	-21%	2%	96	2%	12µM*
CC(=O)Nc1ccc(NC(=O)Cc2sc(-c3cccnc3)nc2-c2ccc(C)cc2)cc1	-13%	-9%	·	-25	0%	-20%
CCOc1ccc(C2NC(=O)CCC2[N+](=O)[O-])cc1 (stereo unspecified)	16%	-9%	-22%	12	1%	1%
COc1cccc(CN2CCNC(=O)C2CC(=O)NCCn2cccn2)c1OC (stereo unspecified)	-2%	10%	15%	23	-1%	?
CC(Oc1cccc(Cl)c1)C(=O)Nc1ccc(S(=O)(=O)N(C)C2CCN(C)CC2)cc1 (stereo unspecified)	9.3µM*	?	0%	11	-5%	?
